Measured values from PubChem BioAssay (Tox21).
Where “and” joins values, the source holds several entries; their conditions need not be identical. Identical values can stand only once. Inconclusive results are not listed. The source holds several records for some structures; these can differ, active in one and inactive in another. Calls of active or inactive are those of the source. Unless noted, calls follow the shape of the dose curve; as a rule, active = well fitted curve in the direction sought with a large enough effect in the repeat runs; inconclusive = weak or mixed curves; inactive = no such curve, though single readings can be large; an effect the other way counts as inactive or inconclusive.

Tests used:
[1] = qHTS assay to identify small molecule agonists of the NFkB signaling pathway (AID 1159509; active = well fitted curve in the direction sought with a large enough effect in the signal ratio in the repeat runs, not every such curve was filed as active; the % refers to the signal ratio; also: series mostly up to about 61 µM)
Summary of the method: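 Pathway activation was measured in ME-180 cells stably expressing beta-lactamase under NF-kB response element control. Substrate cleavage was read as the 460/530 nm emission shift after 5 hr compound incubation.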

[2] = qHTS assay to identify small molecule agonists of the NFkB signaling pathway - cell viability counter screen (AID 1159515; calls by dose curve; also: series mostly up to about 61 µM; nearly all actives have a fitted effect of over 55% in size)
Summary of the method: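 Cells are seeded (2,000 NFkB-bla ME-180 per well), rested overnight, and dosed with DMSO-dissolved compounds for 5 hr at 37 C. Viability is then read by CellTiter-Glo luminescence after 30 min at room temperature.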

[3] = qHTS assay to identify small molecule agonists of the endoplasmic reticulum stress response signaling pathway (AID 1159516; active = well fitted activation curve with a large enough effect in the signal ratio in the repeat runs, not every such curve was filed as active; the % refers to the signal ratio)
Summary of the method: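 Cells are seeded at 1,500 per well and incubated overnight. Compounds in DMSO are added for 5 hr at 37 C, then beta-lactamase FRET substrate for 2 hr at room temperature, and fluorescence at 460 and 530 nm is measured.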

[4] = qHTS assay to identify small molecule agonists of the endoplasmic reticulum stress response signaling pathway - cell viability counter screen (AID 1159517; calls by dose curve;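 also: HeLa cells carrying an ER stress response element beta-lactamase reporter; series mostly up to about 61 µM; nearly all actives have a fitted effect of over 50% in size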)
Summary of the method: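 Cpd-treated ESRE-bla HeLa (5 hr, 37 C) → LiveBLAzer 2 hr RT → CellTiter-Glo 30 min RT → luminescence.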

[5] = qHTS assay to identify small molecule antagonists of the retinoid-related orphan receptor gamma (ROR-gamma) signaling pathway - cell viability counter screen (AID 1159520); also: nearly all actives have a fitted effect of over 50% in size
Summary of the method: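 Tet-on ROR gamma CHO cells (1,000/well) were plated 4 hr, given compounds in DMSO for 2 hr at 37 C, then induced with 1 uM final doxycycline for 16 hr. Viability was read as ATP by CellTiter-Glo luminescence after 30 min.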

[6] = target: Nuclear receptor ROR-gamma (Homo sapiens) (UniProt P51449); assay: qHTS assay to identify small molecule antagonists of the retinoid-related orphan receptor gamma (ROR-gamma) signaling pathway (AID 1159521;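 also: CHO cells with doxycycline inducible ROR-gamma driving an RORE luciferase reporter; top concentration of the series differs between compounds; nearly all actives have a fitted effect of over 50% in size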)
Summary of the method: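 Tet-on RORγ CHO cells carrying a ROR response element–luciferase reporter were pretreated with compounds for 2 h, then induced with 1 uM (final) doxycycline hyclate for 16 h at 37 C. Antagonism was read as decreased ONE-Glo luminescence.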

[7] = qHTS assay to identify small molecule agonists of the AP-1 signaling pathway - cell viability counter screen (AID 1159525; calls by dose curve; also: nearly all actives have a fitted effect of over 55% in size)
Summary of the method: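 Each titration point was normalised to DMSO and tetra n-octyl ammonium bromide controls. The read was Cell Titer Glo luminescence after 30 min at RT, following 5 h compound exposure of ME-180 AP-1-bla cells at 37 °C.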

[8] = qHTS assay to identify small molecule agonists of the AP-1 signaling pathway (AID 1159526; calls by dose curve)
[9] = target: Retinoic acid receptor RXR-alpha (Homo sapiens) (UniProt P19793); assay: qHTS assay to identify small molecule agonists of the RXR signaling pathway (AID 1159527; calls by dose curve; also: nearly all actives have a fitted effect of over 35% in size; also: potency is read from the fitted curve at half-maximal effect)
Summary of the method: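 GeneBLAzer RXR-alpha-UAS-bla HEK 293T cells in medium with 2% charcoal-stripped FBS, pre-incubated 5 hr at 37 C, then exposed to compounds 16 hr. Beta-lactamase reporter read by FRET substrate, 2 hr room temperature, 460/530 nm emission.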

[10] = qHTS assay to identify small molecule agonists of the RXR signaling pathway - cell viability counter screen (AID 1159529); also: series mostly up to about 77 µM; nearly all actives have a fitted effect of over 50% in size
Summary of the method: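 RXR-alpha-UAS-bla HEK 293T cells in medium with 2% charcoal-stripped FBS were preincubated 5 hr, then exposed to compounds for 16 hr at 37 C. Viability was read as CellTiter-Glo luminescence after 30 min at room temperature.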

[11] = qHTS assay to identify small molecule antagonists of the retinoid acid receptor (RAR) signaling pathway - cell viability counter screen (AID 1159551); also: nearly all actives have a fitted effect of over 35% in size
Summary of the method: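 Cells (C3RL4) are plated, incubated overnight, dosed with compound in DMSO, then given retinol at 1 uM final. After 6 h at 37 C, CellTiter-Glo is added and luminescence read following 30 min at room temperature.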

[12] = qHTS assay to identify small molecule antagonists of the retinoic acid receptor (RAR) signaling pathway (AID 1159552; also: nearly all actives have a fitted effect of over 50% in size)
Summary of the method: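 RARE-luc C3RL4 cells; cpds + 1 uM (final) retinol, 6 hr, 37 C/5% CO2; luciferase reagent, 30 min RT, luminescence readout. Inhibitors of retinol-driven signal scored.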

[13] = qHTS assay to identify small molecule agonists of the retinoic acid receptor (RAR) signaling pathway (AID 1159553)
Summary of the method: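 Seed C3RL4 reporter cells at 1,000 per well and incubate overnight at 37 C. Add compounds in DMSO, incubate 6 hr. Add luciferase reagent, wait 30 min at room temperature, read luminescence.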

[14] = qHTS assay to identify small molecule antagonists of the estrogen related receptor (ERR) signaling pathway - cell viability counter screen (AID 1224818); also: series mostly up to about 46 µM
Summary of the method: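 ERR cells, 2,000/well; 6 h settle at 37 C/5% CO2; compound pin transfer (DMSO); 17.5 h at 37 C; CellTiter-Fluor, 30 min, fluorescence read.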

[15] = qHTS assay to identify small molecule antagonists of the estrogen related receptor signaling pathway with the pleiotropic PPARgamma coactivator (PGC) cell viability counter screen (AID 1224822;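 also: series mostly up to about 46 µM; viability read after 17.5 h compound exposure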)
Summary of the method: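 Multiplexed viability counter screen run in PGC/ERR cells treated with compounds for 17.5 h at 37 C; live-cell protease signal measured by CellTiter-Fluor fluorescence.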

[16] = qHTS assay to identify small molecule antagonists of the vitamin D receptor (VDR) signaling pathway - cell viability counter screen (AID 743225); also: nearly all actives have a fitted effect of over 50% in size
Summary of the method: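 VDR-bla HEK 293T cells, 4 h pre-incubation at 37C, then compound plus 1-alpha,25-dihydroxyvitamin D3 (3 nM final) for 16 h. After the beta-lactamase FRET read, CellTiter-Glo was added to the same wells; luminescence after 30 min at room temperature.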

[17] = qHTS assay to identify small molecule agonists of the estrogen related receptor (ERR) signaling pathway (AID 1224820)
Summary of the method: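 An ERR cell line provided by NTP was seeded at 2,000 cells per well and allowed to settle for 6 h before compounds in DMSO were added. After 18 h at 37 C, luciferase activity was measured by One-Glo luminescence.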

[18] = qHTS assay to identify small molecule agonists of the vitamin D receptor (VDR) signaling pathway - cell viability counter screen (AID 743224)
Summary of the method: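 Cells: VDR-bla, 2,000/well, settled 4 h. Treatment: compounds in DMSO, 16 h, 37C/5% CO2. Readout: CellTiter-Glo luminescence after 30 min RT.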

Measured: Potency

Retinoic acid receptor RXR-alpha (Homo sapiens), sequence (P19793 whole entry, looked up): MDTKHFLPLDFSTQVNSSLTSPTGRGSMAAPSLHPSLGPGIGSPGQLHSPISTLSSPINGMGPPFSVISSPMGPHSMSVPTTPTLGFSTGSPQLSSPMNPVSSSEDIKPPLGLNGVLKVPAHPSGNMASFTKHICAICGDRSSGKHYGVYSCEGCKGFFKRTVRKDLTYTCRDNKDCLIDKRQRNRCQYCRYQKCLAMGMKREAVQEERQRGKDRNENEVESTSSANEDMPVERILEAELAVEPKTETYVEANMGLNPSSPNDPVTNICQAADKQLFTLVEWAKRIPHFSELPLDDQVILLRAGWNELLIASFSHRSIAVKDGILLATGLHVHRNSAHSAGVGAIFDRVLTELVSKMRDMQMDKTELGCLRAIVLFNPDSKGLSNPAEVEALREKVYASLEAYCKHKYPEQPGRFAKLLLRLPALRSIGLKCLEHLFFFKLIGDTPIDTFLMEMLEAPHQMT

CC(C)(Oc1ccc(C2CC2(Cl)Cl)cc1)C(=O)O (stereo not drawn)
not listed: [16] | [17] | [18]
inactive: all other assays above

CCCCC1C(=O)N(c2ccccc2)N(c2ccccc2)C1=O
not listed: [18]
inactive: all other assays above

O=C(O)c1cc(N=Nc2ccc(S(=O)(=O)Nc3ccccn3)cc2)ccc1O
not listed: [14] | [15] | [16] | [17] | [18]
inactive: all other assays above

O=C(O)CCC(=O)O
not listed: [14] | [15] | [16] | [17]
inactive: all other assays above

Cc1ccc(O)cc1
not listed: [14] | [15] | [16] | [17] | [18]
inactive: all other assays above

O=C(c1ccccc1)C(O)c1ccccc1 (stereo not drawn)
inactive and 38.9 µM (active): [9]
not listed: [14] | [15] | [16] | [17] | [18]
inactive: all other assays above

CCOc1ccc(NC(=O)CC(C)O)cc1 (stereo not drawn)
not listed: [14] | [15] | [16] | [17] | [18]
inactive: all other assays above

CC(=O)NS(=O)(=O)c1ccc(N)cc1
not listed: [14] | [15] | [17]
inactive: all other assays above
